The text below walks through data of the supplement of paper PMC12632987.

In this test the target is T1, USP38, Q8NB14.
T1 chain: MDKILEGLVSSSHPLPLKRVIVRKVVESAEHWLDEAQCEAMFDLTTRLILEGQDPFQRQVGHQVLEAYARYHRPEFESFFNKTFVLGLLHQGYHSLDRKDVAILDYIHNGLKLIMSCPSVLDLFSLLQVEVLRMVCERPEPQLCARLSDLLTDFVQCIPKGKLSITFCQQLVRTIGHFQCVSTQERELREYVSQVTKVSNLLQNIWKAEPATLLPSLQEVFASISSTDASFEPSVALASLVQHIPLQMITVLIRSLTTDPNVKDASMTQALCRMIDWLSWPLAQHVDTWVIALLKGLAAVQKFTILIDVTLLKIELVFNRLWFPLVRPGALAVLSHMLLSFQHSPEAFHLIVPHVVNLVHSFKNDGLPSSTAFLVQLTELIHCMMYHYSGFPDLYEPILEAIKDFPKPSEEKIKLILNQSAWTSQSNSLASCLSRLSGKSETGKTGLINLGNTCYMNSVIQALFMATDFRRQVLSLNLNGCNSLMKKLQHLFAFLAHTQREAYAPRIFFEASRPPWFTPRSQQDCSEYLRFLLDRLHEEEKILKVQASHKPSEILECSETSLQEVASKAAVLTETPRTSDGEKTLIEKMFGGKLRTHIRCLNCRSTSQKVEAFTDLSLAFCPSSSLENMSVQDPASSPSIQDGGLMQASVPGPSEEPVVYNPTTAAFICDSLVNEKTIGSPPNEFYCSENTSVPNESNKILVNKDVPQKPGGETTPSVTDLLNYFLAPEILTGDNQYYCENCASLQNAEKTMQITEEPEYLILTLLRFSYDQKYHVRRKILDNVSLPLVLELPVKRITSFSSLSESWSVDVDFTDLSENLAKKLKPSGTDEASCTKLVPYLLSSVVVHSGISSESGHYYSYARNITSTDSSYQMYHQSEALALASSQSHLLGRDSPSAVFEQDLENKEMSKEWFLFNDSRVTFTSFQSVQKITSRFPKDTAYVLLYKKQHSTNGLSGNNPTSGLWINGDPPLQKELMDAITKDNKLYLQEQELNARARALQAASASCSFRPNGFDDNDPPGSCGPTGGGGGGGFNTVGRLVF
Kind of test: median log2 fold change of GCK-ALFA target abundance (FLAG IP / Myc IP barcode read proportion) (log2 ratio); each designed protein is fused to an ALFA-tag nanobody in HEK293 cells to bring the named protein to FLAG-tagged glucokinase (GCK); Myc marks an untargeted standard; higher = target protein stabilised (more abundant). To be noted: target protein: 3xFLAG-MCP-GCK-ALFA reporter; HEK293 landing pad (RPLP). The essentials: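 An ALFA-nanobody-fused binder library was recombined into HEK293 landing-pad cells and induced with 2 μg mL^−1 doxycycline. Cells were transfected with a plasmid expressing a FLAG-tagged target and a Myc-tagged standard. After 48 h, lysates underwent anti-FLAG and anti-Myc immunoprecipitation, and circular RNA barcodes were reverse transcribed, amplified and sequenced. Target abundance is the per-binder median log2 ratio of FLAG to Myc barcode read proportions. Barcodes needed ≥10^−7 proportion in both replicates, binders ≥3 barcodes per replicate, and a 10^−6 pseudocount was added; the two replicates were pooled.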

B1: usp_38_diff_out_4_99_568 (protein)
chain: MKEEKVKEVKELTERAKELLEKAKEAFELSHEERKKKAEELRKELDELAKRMGAIYFEARDSGDEELIEAVTEEADEFVDAYNEAAEALNLLEHEVLEEE
Turning to B1, the “median log2 fold change” value is -0.28.

B2: usp_38_diff_out_5_164_603 (protein)
chain: AVEAALAEMDAIAAELKKELEKLLEEAKKNPEKLEEYKKKLTEATNAALDRLNATTTAALEAAPERADEILAHYDRVVTEMLTKYQEAKEELEKLKKEAA
As for B2, the “median log2 fold change” value was -0.21.

B3: usp_38_diff_out_5_164_584 (protein)
chain: EVEEAFKEMDALTEETIKKLNELLKEAKENPEKAEEYLKEATSLVNSALDKLNEITTETLEKHPEKAEEILKHYDERVTKLLTEYQKVKEEIQKIIEEAK
For B3, the “median log2 fold change” value is -0.0565.

B4: usp_38_diff_out_5_164_587 (protein)
chain: MVEEYLKEMEKITEEAIKKLEELLAEAKKNPEKLDEYKKEIEKLVEKALNEINELVTKALEENPEKAEEILKKYDELVTKLLTAYQKAMKELEALKKEKA
For the molecule B4, the “median log2 fold change” value is -0.281.

B5: usp_38_diff_out_4_99_579 (protein)
chain: EKEKMVERLKELTKRAERLREEAEAAFSLPLEERRELAERLREELDRLAEEAAEIYFEARDSGDEELIKAVEKEADKFVDAYLAAGTALNELEHLVLEEE
On to B5, for which the “median log2 fold change” value is -0.154.

B6: usp_38_diff_out_5_164_582 (protein)
chain: GVEEYLAEMEAIRDETIAKLDALLAEAKENPEKLDEYKKEITDTTNEAINRMTEVTTRALEEHPEKAEEILARYSELMDELLTHYNAVMEELEKLKEELE
In the case of B6, the “median log2 fold change” value was -0.0672.

B7: usp_38_diff_out_5_164_583 (protein)
chain: GVEEYLARLDAIKKETIEELDKLLEEAKKNPEKLEEYKKKITEITNKAINEMTKVTTEALEEFPEQAETILAHYSERIDELLKHYNEVMKELEKLKKELE
Take B7: the “median log2 fold change” value was 0.0633.

B8: usp_38_diff_out_5_164_586 (protein)
chain: TVEAAKKQMDEITEKLIKELKKLKEEAEKDPSKLDEIEKEANEKTNKAIDEMTAITTETLEANPEKADEILAHYSEQIDKMLKEYQELMDYIKKLKEEKE
B8: the “median log2 fold change” value was -0.179.

B9: usp_38_diff_out_5_164_585 (protein)
chain: GVEEAKKKMTELTEETIKKLEELLKKAKENPEKAEEYLKEANKLVQEALDELNRITTETLEAHPEQAEEILAHYSEQVTKLLTKYQEVMKEIKEIIKKAK
As to B9, the “median log2 fold change” value amounted to 0.00563.

B10: usp_38_diff_out_4_99_565 (protein)
chain: EKERMVEEVRRLTERARELLERARAAFELPPEERRRTAEELARELDELARRMGAIAFAARDSGDPELIKAVNEEADEFVDAYTEAATALNELRHLVLQEE
For the molecule B10, the “median log2 fold change” value was determined as 0.126.

B11: usp_38_diff_out_4_99_580 (protein)
chain: EKEKKVKELKKLTEEAKKIKEEAEAAKSLPLEERKKKAEELRKRLDELAKRAAAIYFEARDSGDEELKKAVEEEADKFVDAYLEAGTALNELEHLVLEEE
As for B11, the “median log2 fold change” value came out at 0.145.

B12: usp_38_diff_out_4_99_566 (protein)
chain: MKEELVKKVKELKKKAEELKKKAEEAFKLDHEERKKVAEELEKELDEIAKEMGAIYFSARDSGDAELIKAVQKEADEFVDAYNEAATALNELRHLVLEEE
On to B12, for which the “median log2 fold change” value is 0.0841.

B13: usp_38_diff_out_5_164_600 (protein)
chain: SVEESLAEIDKITAELKEELKALLAEAKENPEKLKEYKKKMTEKMNEAIDKMNEITTKTLEAYPEQADTILAHYDRRMTEMLTAYNEAMKELEALEKELA
In the case of B13, the “median log2 fold change” value is -0.0274.

B14: usp_38_diff_out_4_99_570 (protein)
chain: KKEELVERAKELKERAEELLKEAKKARELSTEERAKKAAEIDKELDELAKEMGEIYFEARDSGDEELIEAVTEVADEFVKAYEKAATELFELQAEVQEEQ
In the case of B14, the “median log2 fold change” value was -0.0709.

B15: usp_38_diff_out_5_164_596 (protein)
chain: SVEEALKELTELTDKTIAEIDKLVAEAKKNPEKLDEYEKQLTETTNEAIDKMNEITTKALEANPEKADEILSHYDEQMTRLLTRYAEAKAEIEALKKALE
B15: the “median log2 fold change” value is -0.12.

B16: usp_38_diff_out_5_164_592 (protein)
chain: GVEKYLEELQKITDEAIKELKELLEEAKENPEKLEEYKKKATEKTNEAIDKMNEITTKALEEHPEQADTILAHYDEQVTKLLTEYNEVLKEIEELKKKKE
Take B16: the “median log2 fold change” value came out at 0.0989.

B17: usp_38_diff_out_5_164_588 (protein)
chain: GLEEYLEEIDKITEETIEKLKKLLEEAKKNPEKLEEYEKEIEKLTEEALDKINEVVTEALEKHPEKAEEILAHYDEQVTRLLTAYQEAKKELEKLKKEKE
In the case of B17, the “median log2 fold change” value was 0.25.

B18: usp_38_diff_out_4_99_573 (protein)
chain: KKEELVEEVKRLTEEVKEIKKEAEAAKSLPLEERRATAEELRRRLDELARRMGEIYFEARDSGDEELIEAVEEEADKFVDEYLKAGTALNELESEVLEAE
On to B18, for which the “median log2 fold change” value came out at 0.007.

B19: usp_38_diff_out_5_164_599 (protein)
chain: SLEEYLRRMEEIREKLIKELKELLEEAKKNPEKLEEIKKEVEKKTEEALNEMNEITTAALEAYPERAEEILRHYSEQVEKMLTEYQEVMEELEKLEKEKK
B19: the “median log2 fold change” value is -0.404.

B20: usp_38_diff_out_5_164_602 (protein)
chain: SLEEYLKEMDELTKELIEELKKLVEEAKKNPEKLEEYKKKINEKTNEAIDKMNEITTKALEEFPEKAEEILKHYSEQIDKMLEAKNAAMKELDALKKAQA
As to B20, the “median log2 fold change” value stood at 0.277.

B21: usp_38_diff_out_4_99_571 (protein)
chain: EKEKIVEEVKKLKEEAEKLLKEAKEAKKLSTEERRKKAEEIRKKLDELAKEMGKLYFEARDSGDKELIEEVNKEADEFVDAYEKAATELFELEAEVEEEE
For the molecule B21, the “median log2 fold change” value was -0.355.

B22: usp_38_diff_out_4_99_569 (protein)
chain: EKEKKVKEVKKIKEKIEELLKEAEEAEKLSVEERRKKAEEIRKELDELAKKLGKLYFEARDSGDKELIEAVNKEADKAVDAYKEAATKLHELEAKVQEEE
For B22, the “median log2 fold change” value was -0.151.

B23: usp_38_diff_out_4_99_578 (protein)
chain: EKEKKVEELKKLTEKAKELKKEAEAAKTLSLEERKKKAEELRKELDKIAEEAAKIYFEARESGDKELIEAVEKEAKKFVDAYLEAGTALNELQHEVDEAE
On to B23, for which the “median log2 fold change” value was -0.163.

B24: usp_38_diff_out_4_99_572 (protein)
chain: EREEMVERMKELTERLKELTARAKAARALPPAERAAAAAALREELDRLAREAGEIYFRARDSGDKELIEEVGKVADEFVDAYLEAGTALNELEAEVDAAA
Turning to B24, the “median log2 fold change” value was found to be 0.235.

B25: usp_38_diff_out_5_164_589 (protein)
chain: GVEKYLEEIDKLTEEAIAKIKELLAEAKKNPEKLDEVEKEIKELTDKTLDEINKITTEALEKFPEKAEEILSHYDEQVTKLLTAYQAALDELAKLKKEKA
For B25, the “median log2 fold change” value is -0.351.

B26: usp_38_diff_out_4_99_574 (protein)
chain: EKEEKVKKAEEIAKKLEELLKEAKKARELSTEERRKKAEEIRKELDELAKELGKIYFEARDSGDKELIKEVEEVAKKAVDAYEKAATELFELEDEVQQEE
B26: the “median log2 fold change” value was -0.356.

B27: usp_38_diff_out_5_164_605 (protein)
chain: GVEEALERLERIREELKKELDELLEEAKKNPEKLEEYKKKVTEKVNEAIDEMNEVTTAALEAHPERADEILAHYDEVVTEMLEHYNKVMEELEKLKKEYE
On to B27, for which the “median log2 fold change” value was -0.0369.

B28: usp_38_diff_out_5_164_594 (protein)
chain: GVDAALAEIDKITEEAIKKMEELLEKAKKNPEQLDEYKKKLTEITNEALDKINATTTAALEAHPEQADTILAHYDKQVTKMLTKYQEALDEIEKLKKEKE
As to B28, the “median log2 fold change” value is -0.474.

B29: usp_38_diff_out_4_99_577 (protein)
chain: EKEKKVEEVKKIKEELKKLKEEAEAAKKLPLEERKKVAEELSKRLDELAKRLGKIYFEARDTGDKELIKAVTEEANKAVDEYLKAATALNELQSLVDEER
B29: the “median log2 fold change” value was -0.345.

B30: usp_38_diff_out_4_99_575 (protein)
chain: EKEEMVERVKRLTEEVRRLLEEVEAARTLSPEERRALAERASAELDRLAEEMGKIYFEARDSGDKELIKAVTEAGDEFVDAYERAGLALAELRNEVDEES
B30: the “median log2 fold change” value is -0.45.

B31: usp_38_diff_out_5_164_604 (protein)
chain: AVEEALAKMKAITEELKKKFDELLAEAKKNPEKLDEYKKEVTEALNKAIDEMNEVTTAALEAAPEQADTILAAYDENVTEMLTHYQAVMDELKALEKEAA
In the case of B31, the “median log2 fold change” value is -0.333.

B32: usp_38_diff_out_5_164_593 (protein)
chain: GVEEYLEELEKITEEAIKKLKELLEEAKKDPSKLEEYKKKATELVNEAIDKMNEITTEALEKHPEKADEILEHYDRQVTRLLTEYQKVMDEIEKIKKELE
As for B32, the “median log2 fold change” value was -0.211.
